# Measurements reported in PubChem BioAssay AID588742 (Southern Research Specialized Biocontainment Screening …, 2011).
# Hit rate of the full screen: of about 1,800 compounds, about 410 (23%) were called active. The rule behind the calls is not given here. Not all results are given here. Measured potencies and affinities stand elsewhere.
# Test: Vero cell cytotoxicity, cytotoxicity control for flavivirus capping enzyme inhibitors (AID 588742)
# Conditions: Vero cells viability, cytotoxicity counter-screen; series mostly up to 40 µM; viability: at the top concentration
row,SMILES,viability
1,CC1=NN(c2ccc(C)c(C)c2)C(=O)C1C(c1cccc(O)c1)C1C(=O)N(c2ccc(C)c(C)c2)N=C1C (stereo not drawn),102% (inactive)
2,CCCCC1=CC2=C(c3ccco3)C(=O)C(C)(OC(=O)c3ccc(OC)cc3)C(=O)C2=CN1C(CO)CO (stereo not drawn),98.4% (inactive)
3,C=CCOc1ccc(C(c2c(O)nc(SC)[nH]c2=O)c2c(O)nc(SC)[nH]c2=O)cc1,107% (inactive)
4,CC(=O)N1c2ccc(S(=O)(=O)N(C)CC(=O)Nc3ccccc3C)cc2CC1C (stereo not drawn),108% (inactive)
5,O=C(CN1C(=O)/C(=C2/SC(=S)N(CCS(=O)(=O)O)C2=O)c2ccccc21)Nc1cccc(Br)c1,103% (inactive)
6,O=C(O)c1ccccc1NS(=O)(=O)c1ccc(NNC(=S)Nc2ccc(OC(F)F)cc2)c([N+](=O)[O-])c1,86.5% (inactive)
7,C=CCNc1nc(Nc2ccc([N+](=O)[O-])cc2)nc(OC)n1,94% (inactive)
8,O=C(Nc1ccc(Cl)cc1C(=O)O)c1ccc2c(c1)C(=O)N(Cc1ccco1)C2=O,103% (inactive)
9,C#CCOc1ccccc1/C=C1/C(=O)ON=C1C,93.1% (inactive)
10,COc1ccc(-c2csc(NC(=O)c3ccccc3Br)c2C(=O)O)cc1,94.8% (inactive)
11,Cc1ccc(/C=N/NC(=O)c2nnn(-c3nonc3N)c2CSc2ccccc2)s1,101% (inactive)
12,CCC(=O)OC1(C)C(=O)C2=COC(c3ccc(OC)cc3)=CC2=C(Br)C1=O (stereo not drawn),91.3% (inactive)
13,CCc1ccc(Nc2ccc(C(=O)O)cc2[N+](=O)[O-])cc1,107% (inactive)
14,O=C(Nc1cc(S(=O)(=O)N2CCOCC2)ccc1O)c1ccc2c(c1)S(=O)(=O)c1ccccc1C2=O,95.9% (inactive)
15,O=S(=O)(Nn1c(O)c(C=C2N=c3ccccc3=N2)sc1=S)c1ccccc1,90.8% (inactive)
16,O=C1ON=C(c2ccc([N+](=O)[O-])cc2)/C1=C/c1ccccc1O,103% (inactive)
17,O=C(NCc1ccccc1)c1sc(=S)n2c1[nH]c(=O)c1ccccc12,98.5% (inactive)
18,Nc1scc2c(C(=O)O)nn(-c3ccccc3)c(=O)c12,103% (inactive)
19,CCOC(=O)c1sc(N2C(=O)C(O)=C(C(=O)c3ccco3)C2c2ccc([N+](=O)[O-])cc2)nc1C (stereo not drawn),97.5% (inactive)
20,Cc1cc(O)c(C(C)C)cc1N=Cc1ccccc1O,91.1% (inactive)
21,O=C1C(Cl)=C(N2CCN(Cc3ccccc3)CC2)C(=O)N1c1ccccc1,96.7% (inactive)
22,CC(=O)Oc1oc(-c2ccccc2)nc1C=Nc1ccccc1,93% (inactive)
23,COc1cc(C(=O)Nc2scc(-c3ccc(Br)cc3)c2C(=O)O)cc(OC)c1OC,92% (inactive)
24,Cc1ccc(SCc2[nH]nc3c2C(c2ccco2)C(C#N)=C(N)O3)cc1 (stereo not drawn),97% (inactive)
25,Nc1cccc2c1C(=O)N(C(=O)/C=C/c1cccc(F)c1)C2=O,102% (inactive)

row,SMILES,viability
1,Cc1cc(O)c(C(C)C)cc1N=Cc1cc([N+](=O)[O-])ccc1O,105% (inactive)
2,O=[N+]([O-])c1ccc(O)c(C=Nc2ccc3c(c2)OCO3)c1,83.4% (inactive)
3,CC[N+]1(CC)CC2CCC(C)(C1)C2(C)C (stereo not drawn),103% (inactive)
4,CCCn1c(C)cc(-c2csc(N)n2)c1C,93.8% (inactive)
5,O=[N+]([O-])c1ccc(O)c(Nc2c([N+](=O)[O-])ccc3nonc23)c1,90.6% (inactive)
6,O=[N+]([O-])c1c(Nc2ccccc2O)cc(Cl)c2nonc12,85.5% (inactive)
7,O=C(O)c1cccc(Nc2cc(Cl)c3nonc3c2[N+](=O)[O-])c1,99.5% (inactive)
8,O=C(O)c1ccc(Nc2cc(Cl)c3nonc3c2[N+](=O)[O-])cc1,96.6% (inactive)
9,O=C(O)c1cc(Nc2cc(Cl)c3nonc3c2[N+](=O)[O-])ccc1O,106% (inactive)
10,Cc1ccc(/C=N/c2sc3c(c2C#N)CCC3)s1,99.6% (inactive)
11,COc1cc(C2C(C#N)=C(N)N(c3cccnc3)C3=C2C(=O)CCC3)ccc1O (stereo not drawn),101% (inactive)
12,CCCCCc1c2c(cc(O)c1C(=O)O)OC(=O)c1cc(C(=O)CCCC)c(OC)cc1O2,103% (inactive)
13,COC(=O)Cc1ccc(NC(=S)Nc2ccc(N3CCOCC3)cc2)cc1,103% (inactive)
14,COc1cc(/C=C2/C(=O)NN(c3cccc(C)c3)C2=O)ccc1OC(=O)c1ccco1,99.3% (inactive)
15,CCC(C)NC(=O)c1ccc(N2CCC3(CC2)OCCO3)c([N+](=O)[O-])c1 (stereo not drawn),95.6% (inactive)
16,CC(C)NC(=O)Cn1cc(S(=O)(=O)N2CCCC2)c(S(=O)(=O)N2CCCC2)c1,96.5% (inactive)
17,CC(=O)Nc1ccc(C2=NNC(=NCC3CCCO3)SC2)cc1 (stereo not drawn),102% (inactive)
18,O=C(O)CN1C(=O)/C(=C\c2cc(Br)ccc2OCc2ccc([N+](=O)[O-])cc2)SC1=S,96.9% (inactive)
19,COc1ccc(-c2csc(/C(C#N)=C(\O)CSc3nccn3C)n2)cc1OC,102% (inactive)
20,CCOc1ccc(C(c2c(O)nc(SC)n(C)c2=O)c2c(O)nc(SC)n(C)c2=O)cc1,100% (inactive)
21,COC(=O)C1=C(C(=O)OC)C(c2cc(Br)ccc2O)c2sc(=O)[nH]c2S1 (stereo not drawn),110% (inactive)
22,Cc1ccc(-c2c(C(=O)N/N=C/c3ccncc3)nnn2-c2nonc2N)cc1,89.8% (inactive)
23,COc1ccc(Cc2c(O)nc(SC)n(C(C)=O)c2=O)cc1,104% (inactive)
24,O=C(O)CN1C(=O)/C(=C\c2cccc(OCc3ccccc3)c2)SC1=S,93.8% (inactive)
25,O=C(CC(c1ccccc1)c1ccccc1O)N1CCCC1 (stereo not drawn),98.5% (inactive)

row,SMILES,viability
1,O=C(O)c1ccc2c(c1Nc1ccccc1)C(=O)c1ccccc1C2=O,85.9% (inactive)
2,Cc1sc(C(C2C(=O)CC(C)(C)CC2=O)C2C(=O)CC(C)(C)CC2=O)cc1[N+](=O)[O-],100% (inactive)
3,O=C(O)c1cccc(NS(=O)(=O)c2ccc(-c3ccc(S(=O)(=O)Nc4cccc(C(=O)O)c4)cc3)cc2)c1,98% (inactive)
4,CCc1ccc(S(=O)(=O)ON2C(=O)c3ccccc3C2=O)cc1,98.7% (inactive)
5,O=C(c1ccccc1NS(=O)(=O)c1ccc([N+](=O)[O-])cc1[N+](=O)[O-])N1O[C@@H]2C=C[C@H]1C2,87.8% (inactive)
6,CCOc1ccc2c(c1)n([O-])c1c([n+]2=O)CCCC1,102% (inactive)
7,COc1cc(C(=O)NC(C(=O)Nc2cccc(C(C)=O)c2)C(C)C)cc(OC)c1OC (stereo not drawn),90.7% (inactive)
8,Cc1nn(CCc2nc(-c3ccco3)cs2)c2[nH]c(=O)cc(C(F)(F)F)c12,89.7% (inactive)
9,C/C(=N\Nc1cccc(C(=O)O)c1)c1ccc(Cl)s1,91.2% (inactive)
10,COC1=C(Br)C(=O)c2ncccc2C1=O,95.4% (inactive)
11,CC(C)c1ccc(NC(=O)COC(=O)CSc2nnc(N)s2)cc1,90.8% (inactive)
12,CC(/C=C1\SC(=S)N(c2ccc(C(=O)O)cc2)C1=O)=C\c1ccccc1,92.8% (inactive)
13,COc1ccc(OC)c2c(C)cc(N3CCCCCC3)nc12,81.7% (inactive)
14,CN(C)c1cc(N/N=C\c2ccccc2)nc(N(C)C)n1,82.2% (inactive)
15,O=C(O)CN1C(=O)/C(=C\c2cc(Br)ccc2OCc2ccccc2F)SC1=S,93.8% (inactive)
16,COc1cccc(CNC(=O)c2cccnc2Sc2ccc(C)cc2C)c1,95.1% (inactive)
17,O=C(CCN1C(=O)S/C(=C\c2ccccc2)C1=O)Nc1ccc(S(=O)(=O)Nc2nccs2)cc1,101% (inactive)
18,CCS(=O)(=O)c1nc(S(=O)(=O)c2ccc(Cl)cc2)c(NCCCN2CCCC2=O)s1,103% (inactive)
19,[O-][n+]1c2ccccc2[n+]([O-])c2cc(O)ccc21,87.3% (inactive)
20,CC(C)c1cccc(-c2ccc3c(c2)S(=O)(=O)c2cccc(C(=O)O)c2C3=O)c1,95.7% (inactive)
21,COc1cc(/C=N/NC(=S)N/N=C/c2cc(OC)c(OC)c(OC)c2)cc(OC)c1OC,101% (inactive)
22,CN(C)c1ccc(N=Nc2ccc(S(=O)(=O)O)cc2)c2ccccc12,97.3% (inactive)
23,CC(=O)NC(CC(=O)OCC(=O)Nc1cc(S(=O)(=O)N2CCCCC2)ccc1C)c1ccccc1 (stereo not drawn),102% (inactive)
24,C#CCOc1ccc(/C=C2/C(=O)ON=C2C)cc1Br,94.4% (inactive)
25,Cc1ccc(C)c(S(=O)(=O)/N=C2\C=C(NS(=O)(=O)c3ccccc3)C(=O)c3ccccc32)c1,81.1% (inactive)

row,SMILES,viability
1,Cc1cc(C)c(S(=O)(=O)ON2C(=O)c3ccccc3C2=O)cc1C,89.7% (inactive)
2,O=C(OCCCN=C1NS(=O)(=O)c2ccccc21)c1ccc(F)cc1,99.1% (inactive)
3,COc1cc(C2C(C#N)=C(N)OC3=C2C(=O)CC(C)(C)C3)cc([N+](=O)[O-])c1O (stereo not drawn),96.9% (inactive)
4,O=C(NN=Cc1cc(Br)c(O)c(Br)c1)c1ccccc1NS(=O)(=O)c1cccs1,94.5% (inactive)
5,CN(C)c1ccc(NC(=O)c2ccc(Cn3cc([N+](=O)[O-])cn3)cc2)cc1,97.8% (inactive)
6,C/C(CCc1oc2c(Br)cc(Br)cc2c1-c1ccc(C)o1)=N\O,85.2% (inactive)
7,CC(=O)OCCNc1cc(SCc2ccco2)c2nonc2c1[N+](=O)[O-],80.2% (inactive)
8,CN(c1ccccc1)c1ccc(/C=C(/CCC(=O)O)c2nc3ccccc3s2)cc1[N+](=O)[O-],85.7% (inactive)
9,CCCC(=O)OCCNc1cc(SCc2ccco2)c2nonc2c1[N+](=O)[O-],83.5% (inactive)
10,CC(=O)OCCCNc1cc(SCc2ccco2)c2nonc2c1[N+](=O)[O-],87% (inactive)
11,COc1cc(/C=C2\C(=O)N(c3ccc(NC(C)=O)cc3)N=C2c2ccccc2)ccc1O,101% (inactive)
12,CCOc1ccc(N2C(=O)C(Cl)=C(Nc3ccccc3O)C2=O)cc1,89% (inactive)
13,C=CCOc1c(Br)cc(/C=C2/C(=O)ON=C2C)cc1OC,107% (inactive)
14,Cc1cc(C2C(=O)CC(=O)CC2c2ccccc2)on1 (stereo not drawn),97% (inactive)
15,COc1cc(/C=C2/C(=N)N3C(c4ccccc4)=CSC3=NC2=O)ccc1OCC(=O)O,98.2% (inactive)
16,CCc1ccc(N=C2NC(=O)/C(=C/c3cc(Br)c(OCC(=O)O)c(OC)c3)S2)cc1,99.5% (inactive)
17,O=C1/C(=C/c2cccs2)SC(=S)N1NS(=O)(=O)c1ccccc1,91% (inactive)
18,CCCOC(=O)c1c(-c2ccc(C)cc2C)csc1NC(=O)C1C2CCC(O2)C1C(=O)O (stereo not drawn),103% (inactive)
19,COc1cccc(-c2[nH]nc3c2C(c2ccoc2)C(C#N)=C(N)O3)c1 (stereo not drawn),94.6% (inactive)
20,O=S(=O)(O)c1cc2onnc2c2ccccc12,97.9% (inactive)
21,CC1CC(=O)C(C(C2=C(O)CC(C)CC2=O)c2ccccc2)=C(O)C1 (stereo not drawn),107% (inactive)
22,Cc1[nH][nH]c(=O)c1C(c1ccc(-c2ccc(Cl)c(C(=O)O)c2)o1)c1c(C)[nH][nH]c1=O,96.7% (inactive)
23,Cc1[nH][nH]c(=O)c1C(c1ccc(-c2cccc(Cl)c2)o1)c1c(C)[nH][nH]c1=O,89.6% (inactive)
